Source: the supplement of paper PMC4894684
Where a name gives a salt, the structure may show the parent alone. ± gives the standard deviation of the averaged measurements.

The compounds below were run on Toxoplasma gondii RH (in HFF) (assay: parasite growth relative to the screen mean (all compounds = 100%); higher = less inhibition of parasite growth). Conditions: 5 µM; 72 h; oxygen 21 %.
Method in brief: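 Growth values are relative to the mean of the whole screen and averaged over duplicate screens, with all compounds together set to 100%. Parasites (RH β-Gal–GFP Toxoplasma, MOI 1:5) were added within 2 h of pinning compounds at 5 µM final onto confluent human foreskin fibroblasts and grown 72 h at 21% O2. Parasite number came from CPRG β-Gal readings against in-plate standard curves.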

Row | SMILES | parasite growth [%]
1 | CC1OC2(CS1)CN1CCC2CC1 (stereo not given) [Cevimeline hydrochloride] | 148 ± 82
2 | COc1cc(/C=C(\C#N)C(N)=O)cc(CSc2nc3ccccc3s2)c1O | 128 ± 3.3
3 | O=C(O)Cc1nn(Cc2ccc(Br)cc2F)c(=O)c2ccccc12 [Statil] | 91.7 ± 26
4 | CC(=O)NCCc1c(Cc2ccccc2)[nH]c2ccccc12 [Luzindole] | 75.1 ± 29
5 | NC(=O)OCC(COC(N)=O)c1ccccc1 [Felbamate] | 85.9 ± 60
6 | O=C(O)C=C1CCCc2ccccc2C1O (stereo not given) | 112 ± 16
7 | CC(C)NC[C@H](O)COc1cccc2ccccc12 [(S)-(-)-Propranolol hydrochloride] | 81.8 ± 3.3
8 | CCc1cc2c(c(CC)n1)CCC(=O)N2Cc1ccc(-c2ccccc2-c2nn[nH]n2)cc1 [ZD 7155 hydrochloride] | 91.1 ± 57
9 | c1ccc2cc(C3=NCCN3)ncc2c1 [BU 226 hydrochloride] | 126 ± 3.6
10 | CCC(=O)OCN1C(=O)C=CC1=O | 124 ± 12
11 | CC(C)(C=O)Cc1cc(C(C)(C)C)c(O)c(C(C)(C)C)c1 | 199 ± 11
12 | N=C(N)NC(=N)Nc1ccccc1 [1-Phenylbiguanide hydrochloride] | 91.9 ± 21
13 | CCCCNC(=O)[C@@H]1Cc2ccccc2N1C(=O)[C@@H](N)CC [Butabindide oxalate] | 130 ± 7.7
14 | CC1(C)CCC(C)(C)c2cc(C3(c4ccc(C(=O)O)cc4)OCCO3)ccc21 | 115 ± 34
15 | COC(=O)[C@@H]1CC2=CC(=O)CC[C@]2(C)[C@@]23O[C@@H]2C[C@@]2(C)[C@@H](CC[C@@]24CCC(=O)O4)[C@H]13 [Eplerenone] | 132 ± 22
